Source: PubChem BioAssay (EPA / NIEHS)
Records with an inconclusive call do not appear. Activity calls are given as the source filed them. Rule for the calls, unless noted: active = hit-call score of the fitted dose curve at least 0.9, where 1 is the maximum; inactive = score below 0.9.

Columns and labels:
[1] = ATG_NFI_CIS: Attagene CIS-FACTORIAL HepG2 Assay for human Nuclear Factor I (NFI) (AID 2282989); conditions: HepG2 cis-regulatory reporter, NFI response element transcription; actives raise or lower the signal
Method in brief: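 Multiplexed cis-reporter system in human HepG2 cells reports native TF activity as reporter mRNA induction 24 h post-dose. Fragments labelled with 6-FAM, HpaI-digested and resolved by capillary electrophoresis; activity fitted both directions versus DMSO.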

[2] = target: Myc proto-oncogene protein (Homo sapiens) (UniProt P01106); experiment: ATG_Myc_CIS: Attagene CIS-FACTORIAL HepG2 Assay for human Myelocytomatosis (Myc) Proto-Oncogene Transcription Factor (AID 2282990); conditions: HepG2, Attagene cis-reporter transcription factor activity; actives raise or lower the signal
Method in brief: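 HepG2 cells transiently transfected with multiple cis-promoter-driven reporter transcription units, so endogenous TF activity is read. After 24 h compound exposure, reporter mRNA was quantified by RT-PCR, 6-FAM labelling, HpaI digestion and capillary electrophoresis; bidirectional fit versus DMSO.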

[3] = ATG_NRF2_ARE_CIS: Attagene CIS-FACTORIAL HepG2 Assay for human Nuclear Factor Erythroid 2 Related Factor 2 (NFR2) response to Antioxidant Response Elements (ARE) (AID 2282992); conditions: HepG2 Attagene ARE/NRF2 reporter, transcription factor activity; actives raise or lower the signal;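 for AC50: reporter mRNA level measured by RT-PCR and capillary electrophoresis fluorescence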
Method in brief: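 Multiplexed reporter mRNA profiling in HepG2 after a 24 h chemical exposure. Curves fitted in both directions relative to DMSO negative control.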

[4] = ATG_Oct_MLP_CIS: Attagene CIS-FACTORIAL HepG2 Assay for human Octamer-Binding Transcription Factor (Oct) (AID 2282993); conditions: HepG2 Attagene cis-factorial Oct reporter, mRNA; actives raise or lower the signal
Method in brief: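 After 24 h compound exposure, transfected HepG2 cells were lysed for total RNA; reporter-specific cDNA was PCR-amplified, fluorescently labelled and sized by capillary electrophoresis. Bidirectional curve fitting used DMSO as baseline.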

[5] = target: Cellular tumor antigen p53 (Homo sapiens) (UniProt P04637); experiment: ATG_p53_CIS: Attagene CIS-FACTORIAL HepG2 Assay for human p53 Transcription Factor (AID 2282994); conditions: HepG2 p53 cis-element reporter, Attagene mRNA; actives raise or lower the signal
Method in brief: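 Multiplexed reporter mRNA assay in human HepG2 liver cells; cis-regulated units report endogenous factor activity. Values come from bidirectional curve fitting against DMSO negative control after 24 h treatment.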

[6] = BSK_3C_TissueFactor: BioMAP Diversity Plus: 3C Assay for Tissue Factor Biomarker Activity (AID 2282997); conditions: BioMAP 3C HUVEC, tissue factor biomarker readout; actives raise or lower the signal
Method in brief: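 Primary human umbilical vein endothelial cells in the 3C system were exposed to test chemical for 24 h, then Tissue Factor measured by ELISA. Activity was fitted bidirectionally against DMSO as negative control and baseline.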

[7] = BSK_3C_uPAR: BioMAP Diversity Plus: 3C Assay for Urokinase-type plasminogen activator receptor (uPAR) Biomarker Activity (AID 2282998); conditions: BioMAP 3C HUVEC, uPAR biomarker ELISA; actives raise or lower the signal
Method in brief: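 Values derive from bidirectional curve fitting relative to DMSO, which served as baseline of activity. uPAR was measured by ELISA in human umbilical vein endothelial primary cultures 24 h after compound addition.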

[8] = BSK_3C_VCAM1: BioMAP Diversity Plus: 3C Assay for Vascular cell adhesion molecule 1 (VCAM1) Biomarker Activity (AID 2282999); conditions: BioMAP 3C HUVEC, VCAM1 ELISA, cytokine-stimulated; actives raise or lower the signal
Method in brief: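 Human umbilical vein endothelial cells were dosed with compound for 24 h, after which cell-surface VCAM-1 was quantified by ELISA. Bidirectional curve fitting used DMSO as negative control and activity baseline.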

[9] = BSK_4H_Eotaxin3: BioMAP Diversity Plus: 4H Assay for Eotaxin 3 Biomarker Activity (AID 2283000); conditions: primary human endothelial cells (HUVEC); actives raise or lower the signal
Method in brief: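 HUVEC, 24 h post-dose, ELISA for Eotaxin-3/CCL26. Gain or loss of signal fitted bidirectionally vs DMSO baseline.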

[10] = target: human Peroxisome Proliferator-activated Receptor alpha (PPARa), PPARA (gene 5465) (UniProt Q07869); experiment: ATG_PPARa_TRANS: Attagene TRANS-FACTORIAL HepG2 Assay for human Peroxisome Proliferator-activated Receptor alpha (PPARa) (AID 2283001; active = hit-call score of the fitted dose curve at least 0.9, where 1 is the maximum;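 for AC50: potency for gain of reporter signal over DMSO so agonist or activator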)
Method in brief: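 HepG2 cells transiently transfected with multiplexed GAL4-UAS reporter units and chimeric NR-Gal4 constructs were dosed for 24 h. Reporter mRNA was measured by RT-PCR with fluorescent labelling and capillary electrophoresis; gain of signal fitted against DMSO.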

[11] = target: human Peroxisome Proliferator-activated Receptor delta (PPARd), PPARD (gene 5467) (UniProt Q03181); experiment: ATG_PPARd_TRANS: Attagene TRANS-FACTORIAL HepG2 Assay for human Peroxisome Proliferator-activated Receptor delta (PPARd) (AID 2283002; active = hit-call score of the fitted dose curve at least 0.9, where 1 is the maximum)
Method in brief: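 HepG2 cells transiently transfected with multiplexed GAL4-UAS reporter units and exogenous chimeric NR-Gal4 proteins; 24 h compound exposure. Reporter mRNA measured by RT-PCR, 6-FAM labelling, HpaI digestion and capillary electrophoresis; gain of signal versus DMSO.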

[12] = read-out: Intercellular Adhesion Molecule 1 (ICAM1), ICAM1 (gene 3383); experiment: BSK_3C_ICAM1: BioMAP Diversity Plus: 3C Assay for Intercellular Adhesion Molecule 1 (ICAM1) Biomarker Activity (AID 2283003); conditions: primary human endothelial cells (HUVEC); actives raise or lower the signal
Method in brief: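 Primary human umbilical vein endothelial cells in the BioMAP 3C system were exposed to chemicals for 24 h, then ICAM-1 was quantified by ELISA. Activity was fitted bidirectionally against the DMSO negative control baseline.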

[13] = BSK_3C_Proliferation: Cell Proliferation Assessment in the BioMAP Diversity Plus: 3C Assay (AID 2283006); conditions: primary human endothelial cells (HUVEC);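 for AC50: potency may reflect either rise or fall in cell number versus DMSO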
Method in brief: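 Human umbilical vein endothelial cells were grown sub-confluent and exposed to chemical for 48 h, then fixed with 10% TCA and stained with 0.1% sulforhodamine B; absorbance at 560 nm gave relative cell number, fitted bidirectionally against DMSO baseline.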

[14] = target: Peroxisome proliferator-activated receptor gamma (Homo sapiens) (UniProt P37231); experiment: ATG_PPARg_TRANS: Attagene TRANS-FACTORIAL HepG2 Assay for human Peroxisome Proliferator-activated Receptor-gamma (PPARg) (AID 2283007; active = hit-call score of the fitted dose curve at least 0.9, where 1 is the maximum)
Method in brief: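 Gain-of-signal endpoint relative to DMSO, derived from reporter mRNA levels quantified by RT-PCR and capillary electrophoresis. Cells were HepG2 transiently expressing a chimeric NR-Gal4 construct with GAL4-UAS reporters, exposed to chemicals for 24 h.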

[15] = target: Nuclear receptor subfamily 1 group I member 2 (Homo sapiens) (UniProt O75469); experiment: ATG_PXR_TRANS: Attagene TRANS-FACTORIAL HepG2 Assay for human Pregnane X Receptor (PXR) (AID 2283008; active = hit-call score of the fitted dose curve at least 0.9, where 1 is the maximum)
Method in brief: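 Measures mRNA induction of a GAL4-UAS-driven reporter in human HepG2 cells transiently expressing PXR fused to Gal4, following 24 h treatment. DMSO served as negative control and baseline.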

[16] = target: human RAR-related Orphan Receptor beta (RORb), RORB (gene 6096) (UniProt Q92753); experiment: ATG_RORb_TRANS: Attagene TRANS-FACTORIAL HepG2 Assay for human RAR-related Orphan Receptor beta (RORb) (AID 2283010; active = hit-call score of the fitted dose curve at least 0.9, where 1 is the maximum)
Method in brief: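 HepG2 cells were transiently transfected with multiplexed GAL4-UAS reporter units expressing chimeric nuclear receptor–GAL4 proteins, then dosed for 24 h. Reporter mRNA was quantified by RT-PCR with fluorescent labelling and capillary electrophoresis; gain of signal was fitted relative to DMSO.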

[17] = target: Retinoic acid receptor alpha (Homo sapiens) (UniProt P10276); experiment: ATG_RARa_TRANS: Attagene TRANS-FACTORIAL HepG2 Assay for human Retinoic Acid Receptor alpha (RARa) (AID 2283005; active = hit-call score of the fitted dose curve at least 0.9, where 1 is the maximum)
Method in brief: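 HepG2 cells transiently transfected with multiple reporter units expressing chimeric RARα-GAL4 fusion, with GAL4-UAS-driven reporters. After 24 h compound exposure, reporter mRNA induction quantified by RT-PCR and capillary electrophoresis with fluorescent labeling; gain-of-signal fitted relative to DMSO control.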

[18] = target: human Retinoic Acid Receptor gamma (RARg), RARG (gene 5916) (UniProt P13631); experiment: ATG_RARg_TRANS: Attagene TRANS-FACTORIAL HepG2 Assay for human Retinoic Acid Receptor gamma (RARg) (AID 2283009; active = hit-call score of the fitted dose curve at least 0.9, where 1 is the maximum)
Method in brief: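 HepG2 cells transiently transfected with multiplexed reporter units expressing chimeric RARg-GAL4 and GAL4-UAS-driven reporters; 24 h compound exposure. Reporter mRNA quantified by RT-PCR with fluorescent labelling and capillary electrophoresis; gain-of-signal fitted relative to DMSO baseline.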

[19] = target: human Retinoic Acid Receptor beta (RARb), RARB (gene 5915) (UniProt P10826); experiment: ATG_RARb_TRANS: Attagene TRANS-FACTORIAL HepG2 Assay for human Retinoic Acid Receptor beta (AID 2283004; active = hit-call score of the fitted dose curve at least 0.9, where 1 is the maximum)
Method in brief: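 HepG2 cells transiently transfected with multiplexed GAL4-UAS reporter units expressing chimeric NR–Gal4 fusions; 24 h compound exposure. Reporter mRNA quantified by RT-PCR, 6-FAM labelling, HpaI digestion and capillary electrophoresis; gain-of-signal fitted against DMSO baseline.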

Measured: AC50

human Retinoic Acid Receptor gamma (RARg), RARG (gene 5916), sequence (P13631 whole entry, looked up, the tested form may be a part): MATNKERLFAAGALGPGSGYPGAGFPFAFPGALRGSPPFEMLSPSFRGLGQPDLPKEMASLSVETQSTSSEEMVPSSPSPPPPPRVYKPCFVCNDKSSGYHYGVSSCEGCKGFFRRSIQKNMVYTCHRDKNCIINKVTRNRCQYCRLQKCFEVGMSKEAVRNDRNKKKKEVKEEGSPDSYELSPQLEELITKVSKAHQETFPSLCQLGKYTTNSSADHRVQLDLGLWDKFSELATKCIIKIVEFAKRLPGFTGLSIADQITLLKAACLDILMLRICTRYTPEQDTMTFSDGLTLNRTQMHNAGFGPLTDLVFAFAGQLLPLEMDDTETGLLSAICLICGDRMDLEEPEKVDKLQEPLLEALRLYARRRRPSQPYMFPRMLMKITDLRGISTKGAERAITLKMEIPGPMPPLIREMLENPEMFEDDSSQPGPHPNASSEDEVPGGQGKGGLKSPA
human Peroxisome Proliferator-activated Receptor alpha (PPARa), PPARA (gene 5465), sequence (Q07869 whole entry, looked up, the tested form may be a part): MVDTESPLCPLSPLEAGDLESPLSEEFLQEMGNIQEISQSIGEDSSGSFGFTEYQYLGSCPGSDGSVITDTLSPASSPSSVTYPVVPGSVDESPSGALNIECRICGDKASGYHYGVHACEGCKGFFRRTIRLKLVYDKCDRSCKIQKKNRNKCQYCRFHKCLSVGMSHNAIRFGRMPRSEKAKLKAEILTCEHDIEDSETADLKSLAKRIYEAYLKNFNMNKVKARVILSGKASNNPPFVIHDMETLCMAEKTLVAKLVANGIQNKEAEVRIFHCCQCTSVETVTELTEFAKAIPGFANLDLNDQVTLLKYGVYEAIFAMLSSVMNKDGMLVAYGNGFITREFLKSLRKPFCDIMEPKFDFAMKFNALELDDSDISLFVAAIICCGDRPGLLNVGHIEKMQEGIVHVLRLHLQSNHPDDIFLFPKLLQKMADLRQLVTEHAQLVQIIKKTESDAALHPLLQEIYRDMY
Peroxisome proliferator-activated receptor gamma (Homo sapiens), sequence (P37231 whole entry, looked up, the tested form may be a part): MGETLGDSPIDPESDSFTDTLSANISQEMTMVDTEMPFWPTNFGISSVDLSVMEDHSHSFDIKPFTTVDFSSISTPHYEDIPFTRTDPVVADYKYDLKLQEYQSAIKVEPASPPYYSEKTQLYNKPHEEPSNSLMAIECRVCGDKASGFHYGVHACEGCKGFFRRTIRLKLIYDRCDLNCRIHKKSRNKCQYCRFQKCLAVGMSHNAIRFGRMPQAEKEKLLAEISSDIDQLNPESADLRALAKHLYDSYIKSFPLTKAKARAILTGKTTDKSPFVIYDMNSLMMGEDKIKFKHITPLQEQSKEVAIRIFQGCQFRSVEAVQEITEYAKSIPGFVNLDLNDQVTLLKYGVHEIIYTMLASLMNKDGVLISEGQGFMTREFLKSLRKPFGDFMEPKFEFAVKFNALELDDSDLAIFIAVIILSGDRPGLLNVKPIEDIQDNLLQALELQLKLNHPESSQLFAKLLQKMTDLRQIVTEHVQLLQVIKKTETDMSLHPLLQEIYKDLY
Nuclear receptor subfamily 1 group I member 2 (Homo sapiens), sequence (O75469 whole entry, looked up, the tested form may be a part): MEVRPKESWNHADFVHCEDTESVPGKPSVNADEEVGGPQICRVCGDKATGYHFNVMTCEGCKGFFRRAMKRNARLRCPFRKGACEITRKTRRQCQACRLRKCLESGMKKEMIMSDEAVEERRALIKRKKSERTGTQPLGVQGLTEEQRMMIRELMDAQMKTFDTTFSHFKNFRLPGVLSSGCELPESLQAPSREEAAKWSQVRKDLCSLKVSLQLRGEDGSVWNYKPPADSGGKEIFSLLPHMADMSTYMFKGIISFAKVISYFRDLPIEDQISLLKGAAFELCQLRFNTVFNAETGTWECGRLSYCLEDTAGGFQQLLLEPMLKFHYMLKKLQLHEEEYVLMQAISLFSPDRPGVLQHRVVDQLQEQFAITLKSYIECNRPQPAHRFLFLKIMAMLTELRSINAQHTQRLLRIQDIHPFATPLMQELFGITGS
human Peroxisome Proliferator-activated Receptor delta (PPARd), PPARD (gene 5467), sequence (Q03181 whole entry, looked up, the tested form may be a part): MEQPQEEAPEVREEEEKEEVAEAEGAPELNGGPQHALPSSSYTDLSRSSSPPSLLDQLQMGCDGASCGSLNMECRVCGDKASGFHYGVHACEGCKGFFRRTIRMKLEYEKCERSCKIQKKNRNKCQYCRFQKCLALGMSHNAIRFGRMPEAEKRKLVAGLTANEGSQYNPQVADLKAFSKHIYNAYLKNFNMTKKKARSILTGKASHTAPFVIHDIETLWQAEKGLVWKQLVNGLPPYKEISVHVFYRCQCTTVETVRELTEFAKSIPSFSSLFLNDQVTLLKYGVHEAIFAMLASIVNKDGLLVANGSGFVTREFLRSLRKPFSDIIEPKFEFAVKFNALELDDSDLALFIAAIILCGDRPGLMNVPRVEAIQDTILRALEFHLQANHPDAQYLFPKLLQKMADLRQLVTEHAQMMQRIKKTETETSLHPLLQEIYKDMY
Cellular tumor antigen p53 (Homo sapiens), sequence (P04637 whole entry, looked up): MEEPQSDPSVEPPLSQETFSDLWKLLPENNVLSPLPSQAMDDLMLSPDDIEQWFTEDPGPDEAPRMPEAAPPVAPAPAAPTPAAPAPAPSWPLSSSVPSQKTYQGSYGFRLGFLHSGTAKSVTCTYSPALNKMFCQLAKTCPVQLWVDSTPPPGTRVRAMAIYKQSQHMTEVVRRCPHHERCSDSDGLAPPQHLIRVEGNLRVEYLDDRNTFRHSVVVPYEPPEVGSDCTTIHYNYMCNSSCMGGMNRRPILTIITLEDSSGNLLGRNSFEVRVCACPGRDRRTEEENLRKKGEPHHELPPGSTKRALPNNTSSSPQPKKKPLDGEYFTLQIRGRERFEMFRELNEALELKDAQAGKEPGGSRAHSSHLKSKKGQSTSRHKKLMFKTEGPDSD
human RAR-related Orphan Receptor beta (RORb), RORB (gene 6096), sequence (Q92753 whole entry, looked up, the tested form may be a part): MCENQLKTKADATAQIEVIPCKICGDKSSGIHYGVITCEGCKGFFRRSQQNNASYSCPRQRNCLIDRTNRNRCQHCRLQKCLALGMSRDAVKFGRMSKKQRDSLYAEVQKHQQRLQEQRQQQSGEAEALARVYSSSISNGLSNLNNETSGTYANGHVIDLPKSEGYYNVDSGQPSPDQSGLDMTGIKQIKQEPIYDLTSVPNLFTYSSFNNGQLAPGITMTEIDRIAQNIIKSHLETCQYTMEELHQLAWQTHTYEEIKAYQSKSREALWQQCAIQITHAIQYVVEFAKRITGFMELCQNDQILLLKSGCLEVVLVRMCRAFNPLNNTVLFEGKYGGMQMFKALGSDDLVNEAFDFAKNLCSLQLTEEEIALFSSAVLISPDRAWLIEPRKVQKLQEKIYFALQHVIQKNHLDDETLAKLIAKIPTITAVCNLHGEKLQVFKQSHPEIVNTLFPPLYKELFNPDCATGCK
Myc proto-oncogene protein (Homo sapiens), sequence (P01106 whole entry, looked up): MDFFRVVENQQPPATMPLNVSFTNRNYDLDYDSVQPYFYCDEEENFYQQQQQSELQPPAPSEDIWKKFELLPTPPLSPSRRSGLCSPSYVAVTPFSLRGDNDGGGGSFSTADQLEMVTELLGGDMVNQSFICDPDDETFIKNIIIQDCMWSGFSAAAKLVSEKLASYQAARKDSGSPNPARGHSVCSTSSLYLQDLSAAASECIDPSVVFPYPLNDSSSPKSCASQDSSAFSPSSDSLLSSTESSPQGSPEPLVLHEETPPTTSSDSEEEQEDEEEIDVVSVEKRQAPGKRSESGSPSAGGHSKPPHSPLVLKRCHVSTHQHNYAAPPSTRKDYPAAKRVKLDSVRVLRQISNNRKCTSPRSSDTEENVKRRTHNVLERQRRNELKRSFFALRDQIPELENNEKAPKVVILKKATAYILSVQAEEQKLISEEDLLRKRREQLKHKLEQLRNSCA
human Retinoic Acid Receptor beta (RARb), RARB (gene 5915), sequence (P10826 whole entry, looked up, the tested form may be a part): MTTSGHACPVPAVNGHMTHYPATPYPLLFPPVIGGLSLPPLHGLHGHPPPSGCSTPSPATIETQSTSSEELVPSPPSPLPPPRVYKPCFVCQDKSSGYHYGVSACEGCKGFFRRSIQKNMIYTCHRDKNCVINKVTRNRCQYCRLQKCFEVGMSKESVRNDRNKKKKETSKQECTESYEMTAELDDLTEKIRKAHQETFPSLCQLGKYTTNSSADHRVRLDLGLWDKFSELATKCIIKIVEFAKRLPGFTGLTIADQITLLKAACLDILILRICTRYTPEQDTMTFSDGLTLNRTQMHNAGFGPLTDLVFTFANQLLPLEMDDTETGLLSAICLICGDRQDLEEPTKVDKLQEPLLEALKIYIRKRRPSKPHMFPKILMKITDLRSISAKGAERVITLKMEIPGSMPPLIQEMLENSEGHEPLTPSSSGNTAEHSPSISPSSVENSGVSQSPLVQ
Retinoic acid receptor alpha (Homo sapiens), sequence (P10276 whole entry, looked up, the tested form may be a part): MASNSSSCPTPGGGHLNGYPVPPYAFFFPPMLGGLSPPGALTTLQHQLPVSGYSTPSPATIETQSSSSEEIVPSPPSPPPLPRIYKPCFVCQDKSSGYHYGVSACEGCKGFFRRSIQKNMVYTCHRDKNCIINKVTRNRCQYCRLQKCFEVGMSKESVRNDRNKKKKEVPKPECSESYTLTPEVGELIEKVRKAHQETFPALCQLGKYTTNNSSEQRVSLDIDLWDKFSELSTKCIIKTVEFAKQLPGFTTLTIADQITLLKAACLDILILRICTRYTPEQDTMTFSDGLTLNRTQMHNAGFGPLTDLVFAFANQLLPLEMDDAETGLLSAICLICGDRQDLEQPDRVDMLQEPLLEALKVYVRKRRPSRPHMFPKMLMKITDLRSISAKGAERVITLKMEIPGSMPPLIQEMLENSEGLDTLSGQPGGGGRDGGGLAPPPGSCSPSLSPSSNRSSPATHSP

O=C1CCCCCCCCCCCCCCO1
active: [3] 74.4 µM | [4] 69.4 µM | [6] 26.5 µM | [7] 20 µM | [8] 17.9 µM | [9] 27.3 µM | [10] 100 µM | [11] 179 µM | [12] 28.6 µM | [13] 20 µM | [14] 60.1 µM | [15] 48.3 µM
inactive: [1] | [2] | [5] | [16]

CC(C)=CCC[C@H](C)CC=O
inactive: [1] | [2] | [3] | [4] | [5] | [10] | [14]

CCC(=O)OCc1ccccc1
inactive: [1] | [2] | [3] | [4] | [5] | [6] | [7] | [8] | [9] | [11] | [12] | [13] | [15] | [16]

C=CC(C)(CCC=C(C)C)OC=O (centres undefined)
inactive: [1] | [2] | [4] | [5] | [10] | [11] | [14] | [15] | [16]
active: [3] 153 µM

CC(=O)/C=C/C1=C(C)CCCC1(C)C
active: [3] 27.7 µM | [14] 21.1 µM | [15] 2.3 µM
inactive: [1] | [2] | [4] | [6] | [7] | [8] | [9] | [12] | [13]

O=C(O)CCSCCC(=O)O
inactive: [1] | [2] | [3] | [5] | [10] | [14] | [15]

CN1Cc2c(N)cccc2C(c2ccccc2)C1 (centres undefined)
inactive: [1] | [2] | [3] | [4] | [17] | [15] | [18]

CC(=O)[O][Al][O]C(C)=O
inactive: [1] | [2] | [3] | [4] | [15] | [16]

CCCCO
inactive: [1] | [2] | [3] | [4] | [5] | [10] | [15] | [16]

CC(C)C[C@H]1C(=O)N2CCC[C@H]2[C@]2(O)O[C@](NC(=O)[C@@H]3C=C4c5cccc6[nH]c(Br)c(c56)C[C@H]4N(C)C3)(C(C)C)C(=O)N12
active: [1] 3.81 µM | [3] 3.7 µM | [15] 0.505 µM
inactive: [2] | [4] | [10] | [19] | [14] | [18]

CC(=O)C=CC1=C(C)CCCC1(C)C
active: [3] 25 µM | [14] 14.1 µM
inactive: [1] | [2] | [4]

O=C[C@H](O)[C@H](O)[C@H](O)CO
inactive: [1] | [2] | [3] | [5] | [10] | [11] | [19] | [17] | [14] | [18]

CCC(=O)/C=C/C1C(C)=CCCC1(C)C (centres undefined)
inactive: [1] | [2] | [5] | [10] | [11]
active: [3] 40.4 µM | [14] 21.4 µM | [15] 3.77 µM
